From PubChem BioAssay
Shiga toxin inh: Shiga toxin inhibition; Vero cells, Shiga toxin protein synthesis inhibition reporter; 9.2% of 290,000 active; inhibition, % at 38.7 µM; in the data active = inhibition mostly above about 28%, no sharp cut-off; inactive = mostly below about 43%; note: 0% is about no effect
Pf growth 48h: P. falciparum growth inhibition at 48 hours (one generation). P. falciparum luciferase growth in erythrocytes, 48 h. Potency, µM (doses to about 28.7 µM), for inactives: top-dose activity change, negative = inhibition, actives largely listed as inhibitors. 5.9% of 310,000 active; note: potency is the fitted concentration of half-maximal effect; % is set by controls: 0 for no effect and ±100 for the full control effect
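Cell-based growth assay: transgenic P. falciparum expressing firefly luciferase, cultured in red cells within RPMI 1640 containing 0.5% w/v Albumax, 24 mM bicarbonate and gentamycin. A drop in luciferase activity indicates inhibition.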
Pf growth 96h: P. falciparum growth inhibition at 96 hour, primary screen for plastid delayed-death inhibitors; P. falciparum luciferase reporter growth, 96 h; Potency, µM (highest dose often 28.7 µM), inactives show top-dose activity change, negative = inhibition, actives largely listed as inhibitors; 6.9% of 320,000 active; AID 504834; note: potency is the fitted concentration of half-maximal effect; % is set by controls: 0 for no effect and ±100 for the full control effect
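P. falciparum expressing integrated firefly luciferase, in erythrocytes at 2% hematocrit, 0.05% parasitemia, incubated with compounds 96 h at 37 C, 5% CO2. Growth inhibition read as loss of luminescence; two-generation exposure targets delayed-death apicoplast inhibitors.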
Cycloheximide cs: affects cycloheximide protein synthesis inhibition readout, counter-screen; cell reporter, cycloheximide protein synthesis inhibition counterscreen; max response, %; 12% of 300,000 active; AID 2314; in the data active = max response mostly above about 13%, no sharp cut-off; inactive = mostly below about 14%; note: read at 38.3 µM for the half of the compounds with a filed dose; 0% is about no effect
HCMV inh: human cytomegalovirus inhibition; 4.5% of 410,000 active; HFF cells, HCMV-luciferase reporter, 72 h; stronger effect = lower value; activity change, negative = inhibition, % at 57.5 µM; AID 1259415; in the data active = activity change below about -60%; inconclusive = no clear call, values can overlap the other calls; inactive = above about -39%; note: % is set by controls: 0 for no effect and ±100 for the full control effect
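After 16 h attachment at 37C, HFF cells received test compound and HCMV-luciferase (1 PFU/cell); reporter luminescence read 72 h later, data normalized against buffer-only and known inhibitor Salinomycin.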
HCV inh: inhibitors of hepatitis C virus infection. 3.4% of 340,000 active. Huh7.5.1 HCVcc-Cre infection, luciferase reporter, 44 h. Potency, µM (doses to about 41.8 µM), inactives show top-dose activity change, negative = inhibition, hits mostly inhibitors; note: potency is the fitted concentration of half-maximal effect; % is set by controls: 0 for no effect and ±100 for the full control effect
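Cells (1,000/well) were plated 4 h before compound, then infected with HCVcc-Cre virus (~0.5 moi). After 44 h further culture, infection was read as luciferase luminescence following a 15 min substrate incubation at room temperature.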
* hit, by the source's call; i = inactive; ? = inconclusive; . = not tested or not shown; + = active, no number. Sampled rows, rich in hits. Any-hit rate of the full collection: about 21%. Unless noted, calls come from the whole dose curve; as a rule, active = well fitted inhibition curve with a large enough effect; inconclusive = small, poorly fitted or top-dose-only effect, or another doubt; inactive = no such curve, though single readings can be large or run the other way.

SMILES | Shiga toxin inh | Pf growth 48h | Pf growth 96h | Cycloheximide cs | HCMV inh | HCV inh
Nc1nc(-c2ccc(Cl)cc2)cc(C(F)(F)F)n1 | 3 | 27% | 7.4µM* | -1 | 11 | 5%
CCOC(=O)c1ccc(NC(=O)c2cc3c([nH]c2=O)CC(c2ccccc2)CC3=O)cc1 (stereo unspecified) | . | . | . | . | 10 | .
O=C1N=c2ccccc2=C1c1sc(=S)n(NC(=O)c2cccc(O)c2)c1O | -22 | -1% | 1.9µM* | -1 | 28 | 14%
COc1cc(Cc2nc3ccccc3n2C(C)c2nc3ccccc3[nH]2)cc(OC)c1 (stereo unspecified) | . | . | . | . | -8 | .
O=C(Nc1cccnc1)c1ccc(COCC(F)(F)F)cc1 | 38* | 36% | . | 12* | -35 | -4%
Cn1nnnc1SCC(=O)Nc1ccc2c(c1)OCCO2 | 81* | i | 13% | 33* | 17 | 11%
O=C(CS(=O)(=O)c1c[nH]c2ccccc12)Nc1ccc2c(c1)OCCO2 | 45* | 50% | -32% | 38* | 38 | -1%
Cc1sc2nc(C3CC3)nc(NCCNS(=O)(=O)c3ccccc3)c2c1C | -3 | 9.3µM* | -12% | 8 | -32 | ?
CCOC(=O)C1CSCCS(=O)(=O)N1Cc1ccccc1C (stereo unspecified) | . | . | . | . | -5 | .
COC(=O)[C@@]1(Cc2ccc(F)cc2)[C@H]2c3cc(C(=O)N(C)C)n(Cc4ccccc4)c3C[C@H]2CN1C(=O)c1ccccc1 | -11 | 2.9µM* | 3.3µM* | -3 | ? | -5%
CC(=O)N1c2ccc(S(=O)(=O)N3CCC(C(=O)Nc4cccc(C(F)(F)F)c4)CC3)cc2CC1C (stereo unspecified) | 11 | ? | ? | -2 | -89* | 2.5µM*
CSCCC(NC(=O)c1ccccc1)C(=O)N1CC=C(c2ccccc2)CC1 (stereo unspecified) | 11 | 9.3µM* | ? | 11 | -24 | ?
CC(=O)Oc1ccc(C(=O)Cc2ccc3ccccc3n2)c(O)c1C | + | 52% | 163% | 26* | 4 | ?
O=S(=O)(N=C(NS(=O)(=O)c1ccc(Cl)cc1)c1ccccc1)c1ccc(Cl)cc1 | . | . | . | . | -39 | 30%
COc1cccc2c1Oc1ncccc1N(C(=O)Nc1cccc(Cl)c1)C2 | . | . | . | . | -37 | .
Cc1c(OCC(=O)C(C)(C)C)ccc2c(-c3ccccc3)cc(=O)oc12 | 50 | -2% | ? | 6 | -14 | ?
Nc1[nH]ncc1-c1ccc(Cl)cc1 | -7 | -2% | ? | -1 | 21 | -7%
COc1ccc(NC(=O)Nc2ccc(F)cc2)cn1 | 34* | 30% | 0% | 29* | -34 | -3%
COc1ccccc1Nc1nc(-c2ccc([N+](=O)[O-])cc2)nc2ccccc12 | . | . | . | . | 13 | -16%
CS(=O)(=O)N1CCN(c2nc3ccc(Cl)cc3s2)CC1 | 47 | 79% | 35% | 7 | 2 | 12%
Cc1cccc(-n2ncc3c2CCCC3NC(=O)c2ccc[n+]([O-])c2)c1C (stereo unspecified) | -5 | 14% | ? | -2 | ? | 13µM*
O=C(N/N=C/c1ccccc1C(F)(F)F)c1ccc2nc[nH]c2c1 | 29* | ? | -22% | 49* | -29 | -18%
CCCC1(C)NC(=O)c2ccccc2O1 (stereo unspecified) | -6 | 12% | ? | 13 | -36 | 7%
CCn1c(SCC(=O)Nc2ccc(C(C)=O)cc2)nc2nc3c(cc2c1=O)COC(C)(C)C3 | 122* | 20% | 26% | 32* | 77 | -16%
Cc1ccc(C(=O)NNC(=O)c2ccoc2C)s1 | . | 42% | 12% | . | -98* | -8%
SMILES | Shiga toxin inh | Pf growth 48h | Pf growth 96h | Cycloheximide cs | HCMV inh | HCV inh
CCc1ccc(NC(=O)CSc2nc3ccsc3c(=O)n2CCC(=O)O)cc1 | -10 | 12% | 7.4µM* | 6 | -8 | 15%
O=C(/C=C/c1ccc(Br)cc1)c1ccc(NC(=O)c2ccco2)cc1 | 14 | -1% | 26% | 27* | -29 | ?
N#C/C(=C\c1ccco1)C(=O)NCC1CCCO1 (stereo unspecified) | 50* | 44% | 12% | 17* | 67 | ?
CCOC(=O)c1ccc(NC(=O)C2CCCN(c3ncnc4onc(-c5ccc(F)cc5)c34)C2)cc1 (stereo unspecified) | . | . | . | . | 3 | .
O=C(Nc1cccc(S(=O)(=O)NC2=NCCCCC2)c1)c1cc(-c2ccccc2Cl)nc2ccccc12 | -8 | ? | ? | -2 | -64* | ?
CC(NS(=O)(=O)c1ccc(F)cc1)C(=O)Nc1ccc2c(c1)OCCO2 (stereo unspecified) | 21 | 18% | -1% | 11* | 2 | 16%
Cc1occc1C(=O)Nc1ccc2ccccc2c1 | 113* | 176% | ? | 43* | 126 | -13%
CC(=O)c1c(C)[nH]c(C(=O)OCc2cc(=O)n3cc(Br)ccc3n2)c1C | . | 14% | 19% | . | -14 | -22%
CCCN=Cc1sc2ccc(OCC)cc2c1O | 101* | 75% | 54% | 41* | -22 | ?
Cc1ccc(C(=O)N2CCCC(N3CCN(c4ccccc4C)CC3)C2)c(=O)[nH]1 (stereo unspecified) | -11 | -8% | 0% | 7 | -70* | 14%
Cc1sc(NC(=O)Cn2[nH]c(=O)c3ccccc3c2=O)nc1-c1ccccc1 | -10 | ? | 12µM* | 13 | -20 | ?
COc1ccccc1N(CC(=O)NC1CCCC1)S(=O)(=O)c1cccc(C(F)(F)F)c1 | . | 13µM* | ? | . | -31 | 7%
CCc1c(C)nc2c(-c3ccccc3)c(-c3ccccc3)[nH]n2c1=O | 4 | -6% | 14% | 1 | 5 | -20%
Cc1cc(Oc2ccccc2)nc(N)n1 | 14 | 9% | ? | -1 | 68 | 1%
CCCS(=O)(=O)c1nc(S(=O)(=O)c2ccc(C)cc2)c(N2CCC(C(N)=O)CC2)s1 | -8 | -7% | 10µM* | 2 | ? | 12%
Cc1cccc(C)c1OCc1cc(=O)n2ccsc2n1 | . | . | . | . | -21 | .
COc1ccccc1C(=O)Nc1ccc2c(c1)nc(CCNC(C)=O)n2C | 26 | 152% | ? | 17* | 28 | ?
COc1ccc(CCNC(=O)c2ccc3c(c2)ncn3-c2ccc(C)cc2C)cc1OC | . | . | . | . | -22 | .
O=C(Nc1nc2ccccc2[nH]1)Nc1ccccc1F | 99* | 130% | -22% | 35* | 84 | 2%
Cc1nn(CC(=O)Nc2ccc3c(c2)CCC3)c(C)c1[N+](=O)[O-] | . | -23% | -9% | . | 25 | -19%
Cc1ccc2nc(-c3ccc(S(=O)(=O)N4CCOCC4)cc3)cn2c1 | 39 | 45% | . | 24* | . | -12%
O=C(CSc1nnc(NC2CCCCC2)s1)Nc1ccc2c(c1)C(=O)c1ccccc1C2=O | 66* | -51% | -26% | 42* | 106 | 10µM*
COc1ccc(C(=O)N(Cc2ccco2)Cc2cccs2)c(O)c1 | -20 | 7% | . | 3 | 3 | -14%
